The supplement of paper PMC3334620
In all, about 33,000 sequences were measured (“E-score (-0.5 to 0.5)”: median about -0.01, highest 2% from about 0.26 on). The sample holds the highest values, similar sequences and a random draw of the others, so the mix is not that of the screen.

Biological target: Ste12 (UniProt P13574)
Assay: PBM E-score (8-mer binding enrichment) (E-score (-0.5 to 0.5)); higher = stronger / more preferred TF binding
Conditions: protein concentration: 200 nM; construct: GST-DNA-binding domain
Protocol: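 Universal 'all 10-mer' protein binding microarrays (Agilent AMADID 015681) probed with GST-tagged S. cerevisiae TFs (full-length or DBD) made by in vitro transcription/translation (PURExpress), about 100-200 nM. Bound TF was detected with fluorescent anti-GST. Each ungapped 8-mer (which stands for itself and its reverse complement) is scored by the PBM enrichment score (E-score), a modified Wilcoxon-Mann-Whitney statistic from -0.5 to +0.5, computed with the Universal PBM Analysis Suite. Scale: above 0.35 generally sequence-specific binding.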

Chain of UniProt P13574 (P13574 whole entry): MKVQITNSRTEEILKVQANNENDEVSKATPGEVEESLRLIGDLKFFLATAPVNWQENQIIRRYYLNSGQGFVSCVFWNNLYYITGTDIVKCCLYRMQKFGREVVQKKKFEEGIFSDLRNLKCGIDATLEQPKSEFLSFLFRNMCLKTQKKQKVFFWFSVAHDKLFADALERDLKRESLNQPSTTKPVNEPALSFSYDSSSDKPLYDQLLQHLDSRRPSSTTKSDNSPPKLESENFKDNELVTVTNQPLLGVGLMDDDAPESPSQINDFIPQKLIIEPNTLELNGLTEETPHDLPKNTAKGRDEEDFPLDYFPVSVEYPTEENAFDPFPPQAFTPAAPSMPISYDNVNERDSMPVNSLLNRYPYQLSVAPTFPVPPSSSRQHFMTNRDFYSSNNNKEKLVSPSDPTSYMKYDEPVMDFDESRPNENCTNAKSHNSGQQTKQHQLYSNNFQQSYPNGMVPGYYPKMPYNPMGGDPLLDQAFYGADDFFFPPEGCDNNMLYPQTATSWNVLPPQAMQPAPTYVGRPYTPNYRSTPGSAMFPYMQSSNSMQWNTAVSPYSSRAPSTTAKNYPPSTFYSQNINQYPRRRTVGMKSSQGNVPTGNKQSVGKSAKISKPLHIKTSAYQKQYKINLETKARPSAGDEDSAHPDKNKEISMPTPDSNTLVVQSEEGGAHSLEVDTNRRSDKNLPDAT

Sequence	PBM E-score
GAGTTTCC	-0.00944
ACCGCGCT	-0.16
CTAAAAGA	0.0876
CACACCAA	0.115
TGAATGAA	0.208
ATAGAGCC	-0.0936
TATAACAA	0.215
AGTGTTTG	0.245
AGCGCTAT	0.0744
ACAAAATA	0.0836
AAAACAAT	0.225
ACGCCTAA	0.0463
ACCTCCAC	-0.0491
CTTGAGGC	-0.184
CGCCGTCA	0.0459
AAAACCGC	0.0403
CGCCATAA	-0.108
AGCCTCTG	-0.135
AGTTGTAA	0.068
GGGTGGGA	0.319
AACTGAAG	0.158
CCATGAAG	-0.0229
GCTATGAC	0.0507
ATACATAT	0.294
GCCAAATA	0.101

Sequence	PBM E-score
GTATTAAC	0.132
TACGCAAA	-0.0817
TCTTACAA	0.0356
AGGGTTTC	0.114
TTTGAAAA	0.309
GGTAACAA	0.264
CAGTGAAA	0.197
ACCTTCTC	0.0171
ACCCCTGA	0.128
AGGAGGGA	-0.0567
ATCAAACA	0.27
CGGTAACG	-0.141
GTATGAAA	0.338
CATTTATC	0.0356
GCTGTGAA	-0.0834
ATAAAACC	0.294
CGCTCTGA	0.0576
AACTATCA	0.262
CAGCGACC	-0.0234
GTACCTCA	-0.173
GCCTAAAA	-0.0428
ATAATACG	0.0652
TATGGAAA	0.292
CGATAGTC	-0.186
AATGAATC	0.16

Sequence	PBM E-score
CAGGTCCC	-0.104
ACAATCCG	-0.0367
CCATGAAA	0.252
AAATCTGG	0.21
TACACGTA	-0.00219
GGTCCTGA	-0.163
CTTTTACC	0.0888
TCTAACAA	0.127
TATGGACA	-0.00254
CCCCGTAC	-0.0713
CGTTTCGA	0.195
AAGCGAGA	0.108
ATCGCACA	0.0146
AACAGAAG	-0.0718
CGCCGCCC	0.239
GCCGAACC	0.0313
TCAGTCAA	-0.0289
CCCTGAAA	0.181
GGATGAAA	0.395
TGTGGAAA	0.286
GAAAAACA	0.21
GCAATCCC	0.0206
CACCCTGA	-0.00848
CTTTGTTC	0.227
GGTTGAGA	-0.103

Sequence	PBM E-score
ATTTATAA	0.267
CCAAAAAC	0.216
CTTCCCTC	-0.0689
AAACTTAA	0.298
CACGGGCG	0.00735
AACGACCC	-0.126
GAGGGGAA	0.0394
AAAAGTTT	0.283
ACTAGGTG	-0.199
TCCCGCCA	0.101
ATTGTTAC	0.297
GTCCACCA	-0.342
AAAATGGA	0.237
GCATTAAA	0.111
AGTAATAG	0.0705
AATTTCAA	0.106
AGTAAACA	0.0888
AATTGCAT	0.0393
CGATTCGC	0.0897
AAACGATA	0.279
GGAAAACC	0.0776
ACTTTAAC	0.162
GGAAACGA	0.275
GACAGCCC	-0.085
GGGGTTCA	-0.0134

Sequence	PBM E-score
CCCCCCCG	-0.257
CTGAGAAC	0.0658
GCATCCGA	-0.0885
ACAGTGCA	-0.00511
AACACTTC	0.135
ACCGTTAC	-0.0206
ATGCGCAT	0.0672
CGCGCGCC	0.157
ATAAAAGC	-0.00425
CTTTGAAC	0.0927
ATCGTTTC	0.35
CACTCCCA	0.0996
AAGTCGTA	-0.129
AGACTGGA	-0.0847
ATGTCTCA	0.289
AAGATTGC	-0.0392
ATTTAGCG	-0.0176
GGCCACCA	0.0635
CGACGCAG	-0.237
GGTAAACA	0.28
AAGCTCGT	-0.195
CAGACCCG	0.0234
ATTTTAAG	0.161
GTGCGCAC	0.355
CGTATCAA	0.088

Sequence	PBM E-score
ATGGGTTC	-0.094
AACAATTC	0.124
AATTAATG	0.232
CTATTAAC	-0.0267
ACTAGTTA	0.027
CTTTAAAC	0.0682
AATATGAC	0.0945
CACCCTCC	0.213
AACATTAT	0.125
CTGAAAAA	0.0763
GTGTTTTA	0.405
GCCCTCAA	-0.23
TCCTGGCA	-0.0322
AACAGGGC	0.0987
AAAATTGT	0.225
ACAAACAA	0.0589
GTTTATTA	0.304
TCTCTCAA	0.0783
AAAAGTTG	0.127
TGCGTCAA	0.0654
TTGTGAAA	0.342
CATGGATC	-0.0524
AGTGCAAA	0.101
GAAACCTC	0.318
GAAACCCA	0.246

Sequence	PBM E-score
CTCGTTTC	0.242
GAATTCTC	0.262
AAATATAA	0.224
CAGTGGGA	-0.0936
ATTGAGGG	-0.124
AAACAGTG	0.309
AGGGGCGA	0.165
AAAAACAC	0.233
CTGTTTGC	-0.0149
AAAACAAC	0.154
CACGTTTC	0.285
GGAATGGA	0.0113
ATAAAATA	0.257
CAAACAAC	0.223
CATGGTGG	-0.0711
AGTGATGC	-0.099
GTGATCGA	0.161
AAGAAATC	-0.0981
GTGTATCA	0.301
ACAGCGAG	-0.00798
GTTTGAAA	0.409
AATTAAAG	0.103
ATTTGATA	0.258
CGTTTTGC	0.197
CCCCGCCC	0.347

Sequence	PBM E-score
CCCCCCTC	-0.244
GTCTGAAA	0.314
ATAAACTG	0.302
ATCTAAAA	0.285
TGTACAAA	0.0309
CGAGGACA	-0.0668
GCCTCAGC	-0.226
AAACACGA	0.129
AGGTTTTC	0.241
CCCCACCG	0.137
AATTGAGT	0.195
GACTCACA	-0.201
AAACGTGG	0.0452
ACGCCAGT	-0.084
ACTGAGCC	-0.00502
ACGTTGAT	0.0985
TGACATAA	0.268
ACGTGAAT	0.0319
CACGGCAC	-0.113
GAAATATA	0.284
ATAAACCC	0.211
AATTGAAC	-0.0364
GTTAATAA	0.0895
AATGTTAT	0.265
CTTTGATA	0.179

Sequence	PBM E-score
ATCCTCAA	0.00575
AAGGCGGC	-0.0929
GCCCACCA	-0.0497
ACGATGAC	-0.173
GAGTATCC	-0.127
CCATCTCA	-0.0464
GGATAAAA	0.279
ACCGTTTG	-0.0273
GGTTACAA	0.284
CATTAAAG	0.034
AGAAAAAA	0.19
TTTTAAAA	0.329
CTTAGCAC	-0.0994
TGAAAAAA	0.293
CGAATACA	0.0383
GATGATGC	-0.125
GCCGCCGC	-0.0603
GATATAAA	0.0834
AAACATGA	0.321
ATGTGCTG	0.133
ATAATTTA	0.357
CATCCCAA	0.0892
